PubChem BioAssay (NCI)
About 79,000 compounds went through this panel and 15% of them were active in at least one assay; those are over-represented in the sample as a whole. A number with no mark means an inactive call. Calls of active or inactive are those of the source. Cut-off read from the data, not from the text of the source: active = growth inhibition above about 70%; inactive = the rest.

Experiments:
[1] = NCI Yeast Anticancer Drug Screen. Data for the rad50 strain (AID 155);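 note: 0% = growth of vehicle-only cultures of the same strain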; settings: S. cerevisiae rad50 strain growth inhibition, active compounds read high
How it was run: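 Vehicle-treated cultures provide the reference for the growth inhibition reported for compound-exposed, repair-deficient yeast.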

[2] = NCI Yeast Anticancer Drug Screen. Data for the mec2-1 strain (AID 157); settings: S. cerevisiae mec2-1 strain, active compounds read high
How it was run: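 Mutant yeast (mec2-1) grown with compound; growth inhibition relative to vehicle control reported.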

[3] = NCI Yeast Anticancer Drug Screen. Data for the sgs1 mgt1 strain (AID 161);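 note: 0% = growth of cultures given vehicle only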; settings: S. cerevisiae sgs1 mgt1 strain, active compounds read high
How it was run: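 Growth of a repair-deficient yeast mutant was monitored after compound treatment and expressed as inhibition relative to vehicle-treated cultures.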

[4] = NCI Yeast Anticancer Drug Screen. Data for the cln2 rad14 strain (AID 165);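 note: 0% = growth equal to vehicle treated cultures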; settings: S. cerevisiae cln2 rad14 strain, active compounds read high
How it was run: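 Readout is yeast growth inhibition versus vehicle-treated controls, using a strain with cln2 and rad14 alterations exposed to compound.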

[5] = NCI Yeast Anticancer Drug Screen. Data for the bub3 strain (AID 167); settings: S. cerevisiae bub3 mutant strain, active compounds read high
How it was run: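 Mutant yeast screening strain plus compound; vehicle-treated cultures serve as the 0% inhibition reference.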

[6] = NCI Yeast Anticancer Drug Screen. Data for the mlh1 rad18 strain (AID 175); settings: S. cerevisiae mlh1 rad18 strain growth inhibition, active compounds read high
How it was run: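 Genetically defined yeast (DNA repair-deficient) exposed to compounds; growth inhibition determined relative to vehicle.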

[7] = at 5.0 µM (retest, dose inferred, filed as 0.5)
[8] = at 50.0 µM (retest, dose inferred, filed as 5.0)

| SMILES | growth inhibition [1, 7] [%] | growth inhibition [1, 8] | growth inhibition ([1]; at 50.0 µM) | growth inhibition [2, 7] [%] | growth inhibition [2, 8] | growth inhibition ([2]; at 50.0 µM) | growth inhibition [3, 7] | growth inhibition [3, 8] | growth inhibition ([3]; at 50.0 µM) | growth inhibition [4, 7] | growth inhibition [4, 8] | growth inhibition ([4]; at 50.0 µM) | growth inhibition [5, 7] | growth inhibition [5, 8] | growth inhibition ([5]; at 50.0 µM) | growth inhibition [6, 7] [%] | growth inhibition [6, 8] | growth inhibition ([6]; at 50.0 µM) |
| --- | --- | --- | --- | --- | --- | --- | --- | --- | --- | --- | --- | --- | --- | --- | --- | --- | --- | --- |
| Cc1nc2c(O)c3c(c(O)c2nc1C)C1C=CC3CC1 | 30 | 83% (active) | 64% | 16 | 89% (active) | 66.2% | 30% | 84% (active) | 77.5% (active) | 22% | 30% | 14.2% | 39% | 91% (active) | 84.7% (active) | 20 | 82% (active) | 14.2% |
| CN(C)c1nc(-c2ccccc2)cc(-c2ccc(O)cc2)n1 | 14 | 93% (active) | 36.8% | -10 | 27% | 13.7% | 22% | 92% (active) | 45.9% | 22% | 48% | 45.5% | -2% | 77% (active) | 60.5% | 24 | 88% (active) | 68.2% |
| CCCCCCCCCCCCCC(=O)CC(=O)c1c(O)cccc1O | 2 | -7% | -9.1% | -3 | -1% | -5.8% | 7% | -13% | -3.9% | 10% | 12% | -64.6% | -11% | -5% | 7% | 35 | 17% | 17.1% |
| CC1(C)c2ccccc2Cc2cc3ccccc3nc21 | 0 | 98% (active) | 97.8% (active) | -4 | 99% (active) | 93% (active) | -5% | 97% (active) | 90.2% (active) | 1% | 95% (active) | 25.2% | -3% | 98% (active) | 94% (active) | -1 | 98% (active) | 83.2% (active) |
| Cn1c(=S)c2[nH]c(SC3CCCCC3)nc2n(C)c1=O | 46 | 68% | 94.8% (active) | 42 | 61% | 99.5% (active) | 41% | -20% | 99.2% (active) | 27% | 34% | 52.5% | 52% | 63% | 98.2% (active) | 23 | 62% | 98.8% (active) |
| Oc1cc(F)cc2cccnc12 | 43 | 92% (active) | 92.3% (active) | 46 | 91% (active) | 94.3% (active) | 99% (active) | 99% (active) | 94.1% (active) | 88% (active) | 100% (active) | 92.5% (active) | 100% (active) | 100% (active) | 93.3% (active) | 42 | 99% (active) | 91.3% (active) |
| Clc1ccc(C2NC(c3ccccc3)c3c(ccc4ccccc34)O2)cc1 (configuration not stated) | -4 | 26% | 70.5% (active) | 7 | 19% | 66.2% | 2% | 39% | 27.1% | 1% | 15% | 81.2% (active) | 3% | 7% | 58.6% | 27 | 53% | 77.7% (active) |
| CC(=O)Nc1ccc(/C=c2\sc3nnc(-c4cccnc4)n3c2=O)cc1 | 33 | 87% (active) | 89.8% (active) | 7 | 91% (active) | 88% (active) | 6% | 78% (active) | 87.2% (active) | -5% | 58% | 71% (active) | 8% | 94% (active) | 80.5% (active) | -17 | 95% (active) | 86.5% (active) |
| Cc1ccccc1NC(=S)N/N=C(/c1ccccc1)c1ccccn1 | 5 | 94% (active) | 53.9% | -17 | 92% (active) | 61% | 26% | 92% (active) | 69.7% | -38% | 91% (active) | 68.4% | -47% | 92% (active) | 76.3% (active) | 26 | 92% (active) | 75.4% (active) |
